Source: PubChem (National Center for Advancing Translational Sciences (NCATS))
Vaccinia Venus – vaccinia inhibition (Venus reporter); Vaccinia virus Venus reporter expression, fluorescence; Potency, µM (series often up to 36.5 µM), usual class: inhibitors; 330,000 compounds, 0.46% hits; calls by dose curve; tested in A549 cells; further: nearly all actives have a fitted effect of over 30% in size
AmpC no deterg – blocks E. coli AmpC beta-lactamase in detergent-free assay; P00811; AmpC nitrocefin hydrolysis, absorbance 480 nm, 0.0001% Triton; Potency, µM (top dose mostly 57.1 µM), actives largely listed as inhibitors; 330,000 compounds, 0.52% hits; further: nearly all actives have a fitted effect of over 20% in size
Target sequence (P00811 whole entry, looked up): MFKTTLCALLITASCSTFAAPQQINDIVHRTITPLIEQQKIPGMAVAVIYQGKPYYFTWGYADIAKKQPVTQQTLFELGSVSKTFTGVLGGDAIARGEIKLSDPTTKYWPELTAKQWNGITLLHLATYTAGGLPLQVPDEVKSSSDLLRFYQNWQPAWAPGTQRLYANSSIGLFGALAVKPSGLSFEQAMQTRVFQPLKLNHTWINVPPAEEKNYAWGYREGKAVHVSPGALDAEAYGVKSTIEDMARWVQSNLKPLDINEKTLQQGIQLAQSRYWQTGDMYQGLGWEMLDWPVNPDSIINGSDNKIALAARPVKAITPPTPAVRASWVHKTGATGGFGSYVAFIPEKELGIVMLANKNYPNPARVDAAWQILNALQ
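AmpC (5.3 nM in the dispensed reagent) in 20 mM phosphate pH 7.0 with 0.01% (detergent screen) or 0.0001% Triton X-100 was preincubated with compounds for 15 min at room temperature. Nitrocefin was then added from an 800 uM solution, and hydrolysis was followed at 480 nm.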
AMA1 RON2 block – disrupts binding of P. falciparum AMA1 to RON2 | AlphaScreen AMA1-biotinylated RON2 peptide binding | AID 720542 | Potency, µM (series often up to 58.2 µM), usual class: inhibitors | 360,000 compounds, 0.2% hits; further: nearly all actives have a fitted effect of over 45% in size
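AMA1 (3D7) with his tag at 25 nM final met compounds first, then biotinylated RON2 peptide at 25 nM; detection used donor plus acceptor beads, 10 µg/mL apiece, read by AlphaScreen after 30 min at room temperature.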
AmpC inh detg – inhibitors of E. coli AmpC beta-lactamase with detergent; AID 485294; AmpC hydrolysis of nitrocefin, absorbance 480 nm, 0.01% Triton; 370,000 compounds, 0.041% hits; Potency, µM (top dose mostly 114 µM), actives largely listed as inhibitors; further: nearly all actives have a fitted effect of over 25% in size
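20 mM phosphate pH 7.0 + 0.01% (detergent screen) or 0.0001% Triton X-100; 5.3 nM AmpC reagent; cpd preinc 15 min RT; nitrocefin (800 uM stock) to start; A480 q20 s × 4 min; Activity was normalised to no-enzyme and no-compound control wells.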
SARS PLpro yeast-1 – blocks SARS-CoV papain-like protease in a yeast assay. Potency, µM (highest dose often 32.9 µM), usual class: activators. 330,000 compounds, 0.19% hits. AID 485353. S. cerevisiae expressing SARS-CoV PLpro, growth rescue; calls by dose curve; further: nearly all actives have a fitted effect of over 55% in size
Vaccinia mCherry – inhibitors of vaccinia virus infection (mCherry reporter signal). Vaccinia virus mCherry reporter infection, fluorescence. 310,000 compounds, 0.63% hits. Potency, µM (series often up to 36.5 µM), usual class: inhibitors; calls by dose curve; tested in A549 cells; further: nearly all actives have a fitted effect of over 35% in size
SARS PLpro yeast-2 – Rescues yeast growth by inhibiting SARS-CoV PLpro. shares compounds with SARS PLpro yeast-1. yeast expressing SARS-CoV PLpro, growth phenotype rescue. calls only. 1,000 compounds, 19% hits. AID 652038; call rule not given here
Hits are given with their value; [ ] = dose if it differs, or a comment. A selection: hits, their analogues and other compounds. The true share with any hit is near 1.3%. Unless noted, the call rests on the fitted dose curve; in most records, active means well fitted curve in the direction sought with a large enough effect; inconclusive means small, poorly fitted or top-dose-only effect, or another doubt; inactive means no such curve, though single readings can be large; an effect the other way counts as inactive or inconclusive.

COc1ccc(OC)c(-c2c3cc(O)c(=O)cc-3oc3cc(O)c(O)cc23)c1 was read as Vaccinia Venus inactive, AmpC no deterg 28µM, AMA1 RON2 block 2µM, AmpC inh detg inactive, SARS PLpro yeast-1 inconclusive, Vaccinia mCherry inactive and SARS PLpro yeast-2 active.
`CC1=C(C(=O)OCc2ccccc2)C(/C=C/c2ccccc2)NC(=S)N1` (stereo not given) gave Vaccinia Venus inconclusive, AmpC no deterg inactive, AMA1 RON2 block inactive[11.6 µM], AmpC inh detg inconclusive, Vaccinia mCherry inactive and SARS PLpro yeast-2 active.
Oc1ccc(NC(=S)Nc2ccc(F)cc2)cc1 was read as AmpC no deterg inactive, AMA1 RON2 block inactive, AmpC inh detg inactive and SARS PLpro yeast-1 inactive.
COc1ccccc1C(=O)N[C@@H]1c2ccccc2C2(CCN(Cc3ccc4c(c3)OCO4)CC2)[C@H]1O was read as Vaccinia Venus inactive and Vaccinia mCherry inactive.
`Nc1ccc(C(=O)c2cccs2)cn1` gave Vaccinia Venus inactive, AmpC no deterg inactive, AMA1 RON2 block inactive, AmpC inh detg inactive, SARS PLpro yeast-1 inactive and Vaccinia mCherry inactive.
For CCOC(=O)C1=C(CNCc2ccc(C)cc2)NC(=O)NC1c1cc(C)ccc1C (stereo not given) the results were AmpC no deterg inactive, AMA1 RON2 block inactive, AmpC inh detg inconclusive, SARS PLpro yeast-1 inconclusive and SARS PLpro yeast-2 inactive.
`COc1ccccc1-c1ccnc(-n2ncc(C(=O)NCc3cccnc3)c2C)n1` gave Vaccinia Venus inconclusive and Vaccinia mCherry inactive.
For CCN(CC)C(=O)[C@H]1C[C@H](CC(=O)NC/C=C(\C)CCC=C(C)C)C(=O)N2CCc3c([nH]c4ccc(Cl)cc34)[C@]12C the results were Vaccinia Venus inactive, AmpC no deterg inactive, AMA1 RON2 block inactive, SARS PLpro yeast-1 inactive and Vaccinia mCherry inactive.
CCCCN1CC(=O)N2[C@H]3c4ccc(OC)cc4OC[C@@H]3[C@H](c3ccccc3)[C@]2(C)C1=O was read as Vaccinia Venus inactive, AmpC no deterg inactive, AMA1 RON2 block inactive, AmpC inh detg inactive, SARS PLpro yeast-1 inconclusive, Vaccinia mCherry inactive and SARS PLpro yeast-2 inactive.
CCn1c(SCC(=O)NC2CCCCC2)nnc1-c1ccccn1 was read as AmpC no deterg inactive, AMA1 RON2 block inactive, AmpC inh detg inactive, SARS PLpro yeast-1 3.5µM and SARS PLpro yeast-2 inactive.
`O=C(N/N=C/c1c(O)ccc2ccccc12)c1ccc[n+](CCO)c1` gave Vaccinia Venus inactive, AmpC no deterg inactive, AMA1 RON2 block inconclusive, AmpC inh detg inactive, SARS PLpro yeast-1 0.89µM, Vaccinia mCherry inactive and SARS PLpro yeast-2 inactive.
`COc1cccc(CNc2ccc(S(N)(=O)=O)cc2)c1OC` gave Vaccinia Venus inactive, AmpC no deterg inactive, AMA1 RON2 block inactive, AmpC inh detg inconclusive, SARS PLpro yeast-1 inconclusive, Vaccinia mCherry inactive and SARS PLpro yeast-2 inactive.
For CCCCCCN(C(=O)CCCN1C(=O)NC(c2ccc([N+](=O)[O-])cc2)C(C(=O)OCc2ccccc2)=C1C)C(C)C(=O)NCCCC (stereo not given) the results were Vaccinia Venus inconclusive, AmpC no deterg inactive, AMA1 RON2 block inactive, SARS PLpro yeast-1 inconclusive, Vaccinia mCherry inconclusive and SARS PLpro yeast-2 inactive.
Screening O=C1/C(=C\c2ccco2)SC(=S)N1c1ccc(O)cc1 returned Vaccinia Venus inactive, AmpC no deterg inconclusive, AMA1 RON2 block inactive, AmpC inh detg inactive, Vaccinia mCherry inactive and SARS PLpro yeast-2 inactive.
Screening COc1cc2[nH]c3c(=O)n(CCN4CCCCC4)cnc3c2cc1OC returned Vaccinia Venus inactive, AmpC no deterg inactive, AMA1 RON2 block inactive, AmpC inh detg inactive, SARS PLpro yeast-1 inconclusive, Vaccinia mCherry inactive and SARS PLpro yeast-2 inactive.
COC(=O)C1CCCCN1Cc1ccc2c(c1)CN(C(=O)c1ccc(F)cc1)CCO2 (stereo not given) was read as Vaccinia Venus inactive and Vaccinia mCherry inactive.
CCNC(=S)N/N=C(\C)c1ccc(Cl)s1 was read as Vaccinia Venus inactive, AmpC no deterg inactive, AMA1 RON2 block inactive, AmpC inh detg inactive, SARS PLpro yeast-1 inconclusive, Vaccinia mCherry inconclusive and SARS PLpro yeast-2 active.
For CCOc1ccc(Cl)cc1CNCCCSc1nc(C)cc(C)n1 the results were AmpC no deterg inactive, AMA1 RON2 block inactive, AmpC inh detg inactive and SARS PLpro yeast-1 inactive.
For Cc1ccc2c(c1)N(C(=O)CCC(=O)NC1CCN(Cc3ccccc3)CC1)CC(C)O2 (stereo not given) the results were Vaccinia Venus inactive, AmpC no deterg inactive, AMA1 RON2 block inactive, AmpC inh detg inconclusive, SARS PLpro yeast-1 inconclusive, Vaccinia mCherry inactive and SARS PLpro yeast-2 inactive.
For Cc1ccc(OCCC(=O)OCC(=O)NC2CCCCC2)cc1 the results were Vaccinia Venus inactive, AMA1 RON2 block inactive and Vaccinia mCherry inactive.
`O=C(NCCc1nc2ccccc2n1CCOc1ccc2ccccc2c1)C1CCCCC1` gave Vaccinia Venus inactive and Vaccinia mCherry inactive.
CC(=O)Nc1ccc(-c2csc(NCc3ccco3)n2)cc1 was read as Vaccinia Venus inactive, AmpC no deterg inactive, AMA1 RON2 block inactive, AmpC inh detg inactive, SARS PLpro yeast-1 inconclusive, Vaccinia mCherry inactive and SARS PLpro yeast-2 inactive.
CC(C)c1cccc(O)c(=O)c1 was read as Vaccinia Venus inactive, AmpC no deterg inactive, AMA1 RON2 block inactive, AmpC inh detg inconclusive, SARS PLpro yeast-1 inconclusive, Vaccinia mCherry inactive and SARS PLpro yeast-2 inactive.
Screening C/C(=N\NC(=O)c1ccccc1)c1c(C)[nH]n(-c2ccccc2)c1=O returned Vaccinia Venus inconclusive, AmpC no deterg inactive, AMA1 RON2 block inactive, AmpC inh detg inactive, SARS PLpro yeast-1 6.3µM, Vaccinia mCherry inconclusive and SARS PLpro yeast-2 inactive.
CC(C)OC(=O)c1cc2ccccc2oc1=O was read as Vaccinia Venus inactive, AmpC no deterg inactive, AMA1 RON2 block inactive, AmpC inh detg inactive, SARS PLpro yeast-1 inconclusive, Vaccinia mCherry inactive and SARS PLpro yeast-2 inactive.
For CC1(C)C(=O)C2(CCCCC2)C(=O)OC1c1cccn1-c1ccc([N+](=O)[O-])cc1 (stereo not given) the results were Vaccinia Venus inactive, AmpC no deterg inactive, AMA1 RON2 block inactive, AmpC inh detg inconclusive, SARS PLpro yeast-1 inconclusive, Vaccinia mCherry inactive and SARS PLpro yeast-2 inconclusive.
`O=C(Oc1c(CN2CCOCC2)cc(Cl)c2cccnc12)c1ccccc1F` gave Vaccinia Venus 10µM, AmpC no deterg inactive, AMA1 RON2 block inactive, AmpC inh detg inactive, SARS PLpro yeast-1 2.5µM, Vaccinia mCherry 7.9µM and SARS PLpro yeast-2 inconclusive.
For COc1ccc(C(=O)NCc2nc(-c3cccc(NC(=O)c4ccc(C)s4)c3)oc2C)cc1 the results were Vaccinia Venus inactive and Vaccinia mCherry inactive.
Screening Cc1ccc2[nH]c(C(=O)N/N=C/c3ccccc3C(=O)O)c(-c3ccccc3)c2c1 returned AmpC no deterg inactive, AMA1 RON2 block inactive, AmpC inh detg inactive and SARS PLpro yeast-1 inactive.
